Assay [1] in a line: ATG_TAL_CIS: Attagene CIS-FACTORIAL HepG2 Assay for human TAL Basal Promoter (AID 2282966).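 Further: background control endpoint measuring basal TAL promoter reporter mRNA not a specific factor.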 Conditions: HepG2 Attagene cis-factorial TAL promoter reporter; actives raise or lower the signal. The method in brief:
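Readout: reporter mRNA, fluorescence by CE. System: HepG2, transient multi-reporter transfection, endogenous TF activity. Exposure: 24 h. Analysis: bidirectional, DMSO-normalized; background control.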

A short description of assay [2]: ATG_TGFb_CIS: Attagene CIS-FACTORIAL HepG2 Assay for human Transforming Growth Factor (TGF) (AID 2282967). The conditions noted are these: HepG2 Attagene CIS TGFb reporter, mRNA transcription; actives raise or lower the signal. The essentials:
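Liver HepG2 line, cis-factorial reporter panel, 24 h dosing. Quantitation: RT-PCR products labeled with 6-FAM, cut with HpaI, resolved by capillary electrophoresis; DMSO-referenced bidirectional analysis.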

The nature of assay [3]: ATG_VDRE_CIS: Attagene CIS-FACTORIAL HepG2 Assay for human Vitamin D Receptor Element (VDRE) (AID 2282968). The conditions noted are these: HepG2 VDRE cis-reporter transcription, actives raise or lower the signal. The essentials: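 Reporter mRNA induction, quantified by capillary electrophoresis of fluorescently labelled RT-PCR products, was read 24 h after dosing HepG2 cells carrying transiently transfected cis-regulated reporter units; gain or loss relative to DMSO.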

The target of assay [4] is X-box-binding protein 1 (Homo sapiens) (UniProt P17861). Kind of assay: ATG_Xbp1_CIS: Attagene CIS-FACTORIAL HepG2 Assay for human X-box Binding Protein 1 (XBP1) (AID 2282972). Conditions: HepG2 XBP1 cis-element reporter, Attagene multiplex; actives raise or lower the signal. The essentials:
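HepG2, transient MRTU transfection (cis-promoter driven), 24 h compound exposure. Total RNA → oligo(dT) RT → PCR → 6-FAM labeling → HpaI cut → CE. Bidirectional fit vs DMSO.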

Assay [5] can be described thus: ATG_GAL4_TRANS: Attagene TRANS-FACTORIAL HepG2 Assay for GAL4 (Internal Marker) (AID 2282976; active means hit-call score of the fitted dose curve at least 0.9, where 1 is the maximum). The conditions noted are these: HepG2 Attagene TRANS GAL4 internal marker reporter. The method in brief: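 Fluorescence from capillary electrophoresis of labelled RT-PCR products quantifies reporter mRNA induction after 24 h dosing of HepG2 cells carrying transfected GAL4-UAS reporter transcription units. Vehicle DMSO serves as baseline.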

Assay [6] addresses Oxysterols receptor LXR-alpha (Homo sapiens) (UniProt Q13133). Kind of assay: ATG_LXRa_TRANS: Attagene TRANS-FACTORIAL HepG2 Assay for human Liver X Receptor alpha (LXRa) (AID 2282980; active means hit-call score of the fitted dose curve at least 0.9, where 1 is the maximum). Conditions: HepG2 Attagene TRANS reporter, LXRa transactivation. The method in brief:
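Transient HepG2 transfectants, 24 h dosing, RT-PCR/CE mRNA reporter quantitation; gain-of-signal vs DMSO.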

Assay [7] addresses Hepatocyte nuclear factor 4-alpha (Homo sapiens) (UniProt P41235). Kind of assay: ATG_HNF4a_TRANS: Attagene TRANS-FACTORIAL HepG2 Assay for human Hepatocyte Nuclear Factor 4 alpha (HNF4a) (AID 2282982; active means hit-call score of the fitted dose curve at least 0.9, where 1 is the maximum). Conditions: HepG2 HNF4a transactivation reporter, mRNA readout. The essentials: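 Readout is fluorescent reporter-transcript fragments resolved by capillary electrophoresis after RT-PCR from HepG2 cells dosed for 24 h. Cells carried transfected GAL4-UAS reporter constructs measuring exogenous NR-GAL4 chimera activity; DMSO served as baseline.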

Assay [8] in a line: ATG_M_06_TRANS: Attagene TRANS-FACTORIAL HepG2 Assay for M06 Transcription Factor (Internal Marker) (AID 2282983; active means hit-call score of the fitted dose curve at least 0.9, where 1 is the maximum;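 further: reporter transcript level by RT-PCR then capillary electrophoresis fluorescence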). The conditions noted are these: HepG2 Attagene TRANS M06 internal marker reporter. The method in brief: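 Measured by capillary electrophoresis of fluorescently labelled RT-PCR products, this endpoint reflects reporter mRNA in HepG2 cells harbouring exogenous NR-GAL4 reporter constructs after 24 h exposure, with DMSO as baseline.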

Assay [9] concerns the target Nuclear receptor subfamily 4 group A member 2 (Homo sapiens) (UniProt P43354). Kind of assay: ATG_NURR1_TRANS: Attagene TRANS-FACTORIAL HepG2 Assay for human Nuclear Receptor Related Protein 1 (NURR1) (AID 2282985; active means hit-call score of the fitted dose curve at least 0.9, where 1 is the maximum). Conditions: HepG2 Attagene TRANS reporter, mRNA readout. The method in brief: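 Transient transfection of HepG2, human liver cells, with multiple GAL4-UAS reporter transcription units. Cells dosed 24 h, RNA isolated, reverse-transcribed, PCR-amplified, FAM-labelled, HpaI-digested, sized by capillary electrophoresis. DMSO served as negative control.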

The target in assay [10] is Transcriptional activator Myb (Homo sapiens) (UniProt P10242). Kind of assay: ATG_Myb_CIS: Attagene CIS-FACTORIAL HepG2 Assay for human Myeloblastosis (Myb) Proto-Oncogene Transcription Factor (AID 2282986). The conditions noted are these: HepG2 Attagene CIS-FACTORIAL Myb reporter transcription; actives raise or lower the signal. The essentials:
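Transiently transfected HepG2 cells carrying a multiplexed cis-promoter reporter set report endogenous Myb activity after 24 h compound exposure. Reporter mRNA is read by RT-PCR with capillary electrophoresis of fluorescent products, fitted bidirectionally against DMSO.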

The target in assay [11] is Nuclear respiratory factor 1 (Homo sapiens) (UniProt Q16656). Kind of assay: ATG_NRF1_CIS: Attagene CIS-FACTORIAL HepG2 Assay for human Nuclear Respiratory Factor 1 (NRF1) Orphan Gene (AID 2282987). Conditions: HepG2 NRF1 cis-element reporter, Attagene multiplex; actives raise or lower the signal. The essentials: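 HepG2 cells transiently transfected with multiple cis-regulated reporter units, exposed 24 h. Reporter mRNAs measured by RT-PCR, fluorescent labelling, HpaI digestion and capillary electrophoresis; bidirectional fitting against DMSO.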

Assay [12] in a line: ATG_NFI_CIS: Attagene CIS-FACTORIAL HepG2 Assay for human Nuclear Factor I (NFI) (AID 2282989). The conditions noted are these: HepG2 cis-regulatory reporter, NFI response element transcription; actives raise or lower the signal. The method in brief:
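Transfected HepG2 liver cells, exposed 24 h, supplied total RNA for oligo(dT) reverse transcription and reporter-specific PCR. Labelled, HpaI-cut fragments were sized by capillary electrophoresis; DMSO set the baseline for bidirectional fitting.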

Assay [13] has as its target Glucocorticoid receptor (Homo sapiens) (UniProt P04150). Kind of assay: ATG_GR_TRANS: Attagene TRANS-FACTORIAL HepG2 Assay for human Glucocorticoid Receptor (GR) (AID 2282978; active means hit-call score of the fitted dose curve at least 0.9, where 1 is the maximum;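 further: activators score as hits since higher reporter transcript over DMSO is fitted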). The conditions noted are these: HepG2 Attagene TRANS GR reporter, mRNA transcription. The essentials: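 HepG2 cells transiently transfected with GAL4-UAS reporter units and exogenous GR-Gal4 chimera, dosed 24 h. Reporter mRNA by RT-PCR, FAM labeling, HpaI digest and capillary electrophoresis; gain-of-signal fit versus DMSO.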

Assay [14] addresses Bile acid receptor (Homo sapiens) (UniProt Q96RI1). Kind of assay: ATG_FXR_TRANS: Attagene TRANS-FACTORIAL HepG2 Assay for Farnesoid X Receptor (FXR) (AID 2282979; active means hit-call score of the fitted dose curve at least 0.9, where 1 is the maximum;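 further: hits raise reporter mRNA above DMSO so AC50 marks FXR activation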). The conditions noted are these: HepG2 Attagene TRANS FXR-GAL4 reporter transcription. The essentials: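 Chimeric FXR-GAL4 activity in transiently transfected human HepG2 liver cells is scored as induction of reporter mRNA after 24 h of dosing. Detection uses RT-PCR with fluorescent labelling and capillary electrophoresis, with DMSO serving as baseline.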

For assay [15], the target named is Oxysterols receptor LXR-beta (Homo sapiens) (UniProt P55055). Kind of assay: ATG_LXRb_TRANS: Attagene TRANS-FACTORIAL HepG2 Assay for human Liver X Receptor beta (LXRb) (AID 2282981; active means hit-call score of the fitted dose curve at least 0.9, where 1 is the maximum). Conditions: HepG2 Attagene TRANS GAL4-LXRb reporter, mRNA. The essentials: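 Transient transfection HepG2 (multiplexed RTUs, GAL4-UAS); NR-Gal4 chimera; 24 h exposure; RNA → RT-PCR → 6-FAM primer extension → HpaI → CE; increase vs DMSO.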

A short description of assay [16]: ATG_M_32_TRANS: Attagene TRANS-FACTORIAL HepG2 Assay for M32 Transcription Factor (Internal Marker) (AID 2282984; active means hit-call score of the fitted dose curve at least 0.9, where 1 is the maximum;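 further: transcript level of a background control reporter unit measured by RT-PCR and capillary electrophoresis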). The conditions noted are these: HepG2 Attagene TRANS M32 internal marker reporter. The method in brief:
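Measures reporter mRNA induction in human HepG2 liver cells after 24 h chemical treatment. Transcripts from transiently transfected GAL4-UAS reporter units are amplified, fluorescently labelled and sized by capillary electrophoresis; gain of signal relative to DMSO.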

Assay [17] concerns the target Estrogen-related receptor gamma (Homo sapiens) (UniProt P62508). Kind of assay: ATG_ERRg_TRANS: Attagene TRANS-FACTORIAL HepG2 Assay for human Estrogen-Related Receptor gamma (ERRg) (AID 2282977; active means hit-call score of the fitted dose curve at least 0.9, where 1 is the maximum;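 further: hits increase reporter signal over DMSO so potencies reflect activators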). Conditions: HepG2 Attagene TRANS reporter, ERRg transactivation. The method in brief: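 HepG2 cells transiently transfected with multiplexed GAL4-UAS reporter units driven by chimeric NR-Gal4 proteins; 24 h exposure. Reporter mRNA quantified by RT-PCR, fluorescent labelling, HpaI digestion and capillary electrophoresis; gain of signal vs DMSO.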

Assay [18] in a line: ATG_M_19_TRANS: Attagene TRANS-FACTORIAL HepG2 Assay for M19 Transcription Factor (Internal Marker) (AID 2282974; active means hit-call score of the fitted dose curve at least 0.9, where 1 is the maximum). The conditions noted are these: HepG2 Attagene TRANS-FACTORIAL M19 internal marker reporter. The essentials:
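HepG2 transiently transfected with GAL4-UAS multiplex reporter constructs, exposed 24 h; reporter RNA quantified by RT-PCR, 6-FAM labeling, HpaI digestion and capillary electrophoresis; internal background marker fitted upward versus DMSO.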

Results filed as inconclusive are left out. Active and inactive are the calls of the source. How the source made its calls, unless noted: active means hit-call score of the fitted dose curve at least 0.9, where 1 is the maximum; inactive means score below 0.9.

Chain of Bile acid receptor (Homo sapiens) (Q96RI1 whole entry, looked up, the tested form may be a part): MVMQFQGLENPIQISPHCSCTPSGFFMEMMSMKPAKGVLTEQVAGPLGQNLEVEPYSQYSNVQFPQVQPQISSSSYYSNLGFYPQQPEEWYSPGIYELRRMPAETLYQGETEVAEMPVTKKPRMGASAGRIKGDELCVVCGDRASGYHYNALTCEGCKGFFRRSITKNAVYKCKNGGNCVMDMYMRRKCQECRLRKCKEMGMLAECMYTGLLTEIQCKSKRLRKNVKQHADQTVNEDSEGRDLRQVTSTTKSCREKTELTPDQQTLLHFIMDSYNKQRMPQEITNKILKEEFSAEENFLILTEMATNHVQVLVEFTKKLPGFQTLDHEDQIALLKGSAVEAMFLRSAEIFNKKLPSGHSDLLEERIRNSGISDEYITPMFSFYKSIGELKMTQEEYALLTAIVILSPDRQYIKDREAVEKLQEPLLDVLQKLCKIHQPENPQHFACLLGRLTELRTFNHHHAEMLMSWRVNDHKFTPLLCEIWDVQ
Chain of Nuclear receptor subfamily 4 group A member 2 (Homo sapiens) (P43354 whole entry, looked up, the tested form may be a part): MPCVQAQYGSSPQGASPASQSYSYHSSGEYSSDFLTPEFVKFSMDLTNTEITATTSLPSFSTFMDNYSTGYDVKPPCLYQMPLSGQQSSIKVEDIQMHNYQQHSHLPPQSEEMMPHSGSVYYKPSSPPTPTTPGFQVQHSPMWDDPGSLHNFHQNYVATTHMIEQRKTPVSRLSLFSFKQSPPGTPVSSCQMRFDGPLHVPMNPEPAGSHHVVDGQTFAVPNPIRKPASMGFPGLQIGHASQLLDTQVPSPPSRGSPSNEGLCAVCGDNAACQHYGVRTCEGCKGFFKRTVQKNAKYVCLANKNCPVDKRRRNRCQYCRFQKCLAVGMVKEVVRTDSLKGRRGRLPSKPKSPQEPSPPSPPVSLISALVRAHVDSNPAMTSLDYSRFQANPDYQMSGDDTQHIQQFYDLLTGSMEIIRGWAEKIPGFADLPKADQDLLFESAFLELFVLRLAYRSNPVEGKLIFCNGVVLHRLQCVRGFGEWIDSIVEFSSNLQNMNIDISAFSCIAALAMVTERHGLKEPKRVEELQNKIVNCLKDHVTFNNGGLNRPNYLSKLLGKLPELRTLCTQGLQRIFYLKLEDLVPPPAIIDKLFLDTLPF
Chain of Transcriptional activator Myb (Homo sapiens) (P10242 whole entry, looked up): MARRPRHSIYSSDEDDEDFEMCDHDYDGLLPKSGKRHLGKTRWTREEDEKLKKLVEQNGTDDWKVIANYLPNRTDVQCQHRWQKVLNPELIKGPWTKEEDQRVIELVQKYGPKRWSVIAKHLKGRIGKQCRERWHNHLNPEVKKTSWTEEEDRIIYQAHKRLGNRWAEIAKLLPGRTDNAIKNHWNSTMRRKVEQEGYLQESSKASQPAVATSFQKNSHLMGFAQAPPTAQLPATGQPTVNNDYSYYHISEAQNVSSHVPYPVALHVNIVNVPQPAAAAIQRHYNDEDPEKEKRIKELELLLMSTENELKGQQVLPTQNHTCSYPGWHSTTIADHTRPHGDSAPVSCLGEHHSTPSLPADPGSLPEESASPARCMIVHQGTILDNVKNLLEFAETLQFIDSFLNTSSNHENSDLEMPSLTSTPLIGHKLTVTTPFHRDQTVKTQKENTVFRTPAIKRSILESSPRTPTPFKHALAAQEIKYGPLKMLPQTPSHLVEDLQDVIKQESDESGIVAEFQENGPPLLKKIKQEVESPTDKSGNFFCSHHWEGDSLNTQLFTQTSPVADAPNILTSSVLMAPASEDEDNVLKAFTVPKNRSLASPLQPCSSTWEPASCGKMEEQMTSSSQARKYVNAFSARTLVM
Chain of Oxysterols receptor LXR-beta (Homo sapiens) (P55055 whole entry, looked up, the tested form may be a part): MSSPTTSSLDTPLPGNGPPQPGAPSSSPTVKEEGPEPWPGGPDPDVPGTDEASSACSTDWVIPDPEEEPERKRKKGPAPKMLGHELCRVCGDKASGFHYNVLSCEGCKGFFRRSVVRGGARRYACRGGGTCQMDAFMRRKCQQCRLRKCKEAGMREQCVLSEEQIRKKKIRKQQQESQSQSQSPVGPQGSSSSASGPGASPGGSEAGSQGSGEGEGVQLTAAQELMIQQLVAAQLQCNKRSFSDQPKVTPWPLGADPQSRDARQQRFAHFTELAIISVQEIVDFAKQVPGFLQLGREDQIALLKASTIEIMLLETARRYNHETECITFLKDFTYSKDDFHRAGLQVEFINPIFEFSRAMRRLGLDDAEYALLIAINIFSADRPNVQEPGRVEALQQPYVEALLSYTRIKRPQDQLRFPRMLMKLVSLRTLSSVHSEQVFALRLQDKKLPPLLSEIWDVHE
Chain of Glucocorticoid receptor (Homo sapiens) (P04150 whole entry, looked up, the tested form may be a part): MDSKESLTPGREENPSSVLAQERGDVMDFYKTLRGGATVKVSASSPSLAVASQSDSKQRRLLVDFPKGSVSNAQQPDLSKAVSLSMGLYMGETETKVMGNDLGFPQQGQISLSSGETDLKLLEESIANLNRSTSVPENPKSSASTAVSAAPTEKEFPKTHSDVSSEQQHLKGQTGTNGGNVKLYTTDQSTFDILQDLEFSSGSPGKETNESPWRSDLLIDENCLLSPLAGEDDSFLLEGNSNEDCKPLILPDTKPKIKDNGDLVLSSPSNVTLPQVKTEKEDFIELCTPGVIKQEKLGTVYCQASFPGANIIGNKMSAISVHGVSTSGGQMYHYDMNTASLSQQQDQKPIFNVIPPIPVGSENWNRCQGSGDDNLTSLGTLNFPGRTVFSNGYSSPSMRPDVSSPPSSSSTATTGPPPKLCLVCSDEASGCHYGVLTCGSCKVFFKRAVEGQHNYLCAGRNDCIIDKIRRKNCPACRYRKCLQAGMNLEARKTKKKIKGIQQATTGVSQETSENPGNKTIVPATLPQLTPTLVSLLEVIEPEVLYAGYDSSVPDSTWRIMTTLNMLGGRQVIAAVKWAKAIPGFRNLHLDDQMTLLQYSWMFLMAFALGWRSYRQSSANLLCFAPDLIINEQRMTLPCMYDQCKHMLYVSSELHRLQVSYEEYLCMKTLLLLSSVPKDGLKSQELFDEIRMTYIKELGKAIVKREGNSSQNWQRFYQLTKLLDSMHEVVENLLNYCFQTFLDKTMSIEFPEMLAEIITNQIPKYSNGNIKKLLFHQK
Chain of Hepatocyte nuclear factor 4-alpha (Homo sapiens) (P41235 whole entry, looked up, the tested form may be a part): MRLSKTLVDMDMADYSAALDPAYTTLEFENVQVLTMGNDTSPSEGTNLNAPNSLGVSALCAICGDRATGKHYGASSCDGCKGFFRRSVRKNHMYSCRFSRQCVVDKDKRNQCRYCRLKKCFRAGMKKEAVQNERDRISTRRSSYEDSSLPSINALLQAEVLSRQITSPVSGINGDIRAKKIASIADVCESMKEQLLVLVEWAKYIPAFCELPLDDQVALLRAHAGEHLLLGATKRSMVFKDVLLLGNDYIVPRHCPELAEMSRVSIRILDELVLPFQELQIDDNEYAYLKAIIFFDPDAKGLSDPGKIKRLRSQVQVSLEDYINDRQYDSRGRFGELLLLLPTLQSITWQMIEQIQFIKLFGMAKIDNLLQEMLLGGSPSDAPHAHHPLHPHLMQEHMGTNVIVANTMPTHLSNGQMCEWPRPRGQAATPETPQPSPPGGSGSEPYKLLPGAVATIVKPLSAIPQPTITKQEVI
Chain of Oxysterols receptor LXR-alpha (Homo sapiens) (Q13133 whole entry, looked up): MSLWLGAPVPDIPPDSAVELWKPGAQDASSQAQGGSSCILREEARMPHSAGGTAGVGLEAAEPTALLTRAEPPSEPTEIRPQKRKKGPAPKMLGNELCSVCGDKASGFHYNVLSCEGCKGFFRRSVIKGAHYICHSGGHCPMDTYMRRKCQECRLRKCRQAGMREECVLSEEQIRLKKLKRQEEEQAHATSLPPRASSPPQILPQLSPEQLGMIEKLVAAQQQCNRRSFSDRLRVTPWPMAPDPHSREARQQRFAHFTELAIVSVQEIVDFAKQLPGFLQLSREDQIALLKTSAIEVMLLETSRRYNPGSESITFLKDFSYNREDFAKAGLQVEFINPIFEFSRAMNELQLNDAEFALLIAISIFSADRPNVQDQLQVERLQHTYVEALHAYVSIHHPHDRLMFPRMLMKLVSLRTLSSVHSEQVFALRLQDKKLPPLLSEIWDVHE
Chain of X-box-binding protein 1 (Homo sapiens) (P17861 whole entry, looked up): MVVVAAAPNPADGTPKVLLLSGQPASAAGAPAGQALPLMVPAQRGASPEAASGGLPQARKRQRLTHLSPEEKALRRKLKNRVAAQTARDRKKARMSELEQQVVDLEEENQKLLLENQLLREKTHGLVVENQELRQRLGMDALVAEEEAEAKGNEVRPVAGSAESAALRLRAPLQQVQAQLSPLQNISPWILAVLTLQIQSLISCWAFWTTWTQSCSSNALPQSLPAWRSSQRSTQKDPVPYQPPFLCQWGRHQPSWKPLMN
Chain of Nuclear respiratory factor 1 (Homo sapiens) (Q16656 whole entry, looked up): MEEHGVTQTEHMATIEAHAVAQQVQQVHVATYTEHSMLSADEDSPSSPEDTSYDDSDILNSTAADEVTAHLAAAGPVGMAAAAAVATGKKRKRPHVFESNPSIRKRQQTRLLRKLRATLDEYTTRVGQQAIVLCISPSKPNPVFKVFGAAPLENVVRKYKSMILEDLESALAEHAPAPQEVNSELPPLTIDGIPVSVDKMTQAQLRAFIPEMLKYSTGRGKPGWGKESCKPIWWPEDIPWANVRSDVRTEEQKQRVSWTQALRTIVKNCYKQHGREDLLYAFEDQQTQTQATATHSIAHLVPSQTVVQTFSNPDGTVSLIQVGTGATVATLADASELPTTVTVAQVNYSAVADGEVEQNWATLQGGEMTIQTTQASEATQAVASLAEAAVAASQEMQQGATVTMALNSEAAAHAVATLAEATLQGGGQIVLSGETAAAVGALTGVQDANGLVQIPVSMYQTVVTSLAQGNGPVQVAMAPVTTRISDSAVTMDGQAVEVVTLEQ

As to `CC(=O)C(C)O` (configuration not stated), the result in assay [1], in assay [2], in assay [3], in assay [4], in [5] and in [6] was inactive. The outcome in assay [7], in assay [8], in [9], in [10], in assay [11] and in assay [12] was inactive.
Turning to `Cc1cc(=O)oc2cc(N(C)C)ccc12`, the result in assay [1], in assay [2], in assay [3], in [4], in [5] and in [13] was inactive. Moreover, the result in assay [14], in assay [6], in assay [15], in [8], in [16] and in [10] was inactive. Further, the molecule was called inactive in [11] and in assay [12].
In the case of `OCC(O)c1ccccc1` (configuration not stated), the molecule was classed as inactive in assay [1], in assay [2], in assay [3], in assay [4], in [5] and in assay [6]. The call in [9], in [10] and in assay [11] was inactive.
On to `OCC#CCO`, for which the call in assay [1], in assay [2], in assay [3], in assay [4], in assay [13] and in assay [14] was inactive. Besides, the molecule was classed as inactive in assay [8], in [9], in [10], in assay [11] and in assay [12].
`CCCCCCCCCCCC(=O)OCC(O)CO` (configuration not stated): the outcome in assay [1], in assay [2], in [3], in assay [4], in [5] and in assay [8] was inactive. Further, the outcome in assay [16], in assay [10], in assay [11] and in [12] was inactive. Besides, the AC50 (commonly the midpoint of the concentration-response curve, whichever way the signal moves) in assay [9] is 132 µM (active).
As to `CCc1cc(Cc2cc(CC)cc(C(C)(C)C)c2O)c(O)c(C(C)(C)C)c1`, the call in assay [1], in [2], in [17], in assay [13], in assay [14] and in assay [6] was inactive. Also, the outcome in [15], in [7], in [8], in assay [10] and in assay [11] was inactive. In addition, the half-maximal activity concentration (AC50) in assay [3] is 4.77 µM (active); in assay [4] it was 16.9 µM (active); in assay [12] it was 13.5 µM (active).
Consider `CCCCC1CCC(O)CC1` (configuration not stated), for which the molecule was called inactive in assay [1], in [2], in assay [3], in [4], in [5] and in [13]. Further, the outcome in assay [14], in assay [7], in assay [8], in [16], in [9] and in assay [10] was inactive. Also, the result in assay [11] and in assay [12] was inactive.
`COc1cc(C(C)C)ccc1C`: the outcome in assay [1], in assay [2], in assay [3], in assay [4], in assay [13] and in [14] was inactive. Besides, the molecule was called inactive in assay [8], in assay [10], in assay [11] and in assay [12].
For the molecule `CC(C)(C)OC(=O)c1ccc(O)cc1`, the outcome in [1], in assay [2], in assay [13], in [14], in [6] and in assay [15] was inactive. The molecule was called inactive in assay [7], in assay [8], in assay [9], in assay [10], in assay [11] and in [12]. For the same molecule, the AC50 is 45.4 µM (active) in assay [3] and 70.3 µM (active) in [4].
Turning to `CS(=O)(=O)OCCCCOS(C)(=O)=O`, the molecule was called inactive in [1], in [2], in assay [3], in assay [4], in assay [18] and in assay [8]. The molecule was called inactive in [10], in assay [11] and in assay [12].
Turning to `Cc1ccc(S(N)(=O)=O)cc1`, the outcome in [1], in [2], in assay [3], in [4], in assay [5] and in assay [13] was inactive. Moreover, the call in assay [14], in assay [6], in assay [7], in [8], in [16] and in [10] was inactive. Moreover, the outcome in assay [11] and in [12] was inactive.

The record behind these values is PubChem BioAssay (EPA / NIEHS).
